HT1080-NT tox – kills 2HG-producing HT-1080-NT fibrosarcoma cells | HT-1080-NT fibrosarcoma viability, CellTiter-Glo ATP luminescence, 48 h | Potency, µM (doses to about 46.1 µM), actives largely listed as cytotoxic | 360,000 compounds, 1.6% hits;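 note: NT is the 2HG producing partner of a matched IDH1 knockdown line; nearly all actives have a fitted effect of over 55% in size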
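Viability by CellTiter-Glo luminescence after 48 h compound exposure at 37C of HT-1080-NT cells (750/well, RPMI, 5% FBS). % activity scaled between DMSO wells and medium-only wells, then curve-fitted and categorized by curve class.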
HT1080 IDH1KD tx – kills HT-1080 cells with IDH1 knockdown | HT-1080 IDH1 knockdown viability, ATP luminescence, 48 h | AID 686971 | 360,000 compounds, 2% hits | Potency, µM (doses to about 46.1 µM), hits mostly cytotoxic
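Cytotoxicity counter-line: IDH1KD HT-1080, 48 h, CellTiter-Glo. Curves classed by r2, magnitude and activity.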
TDP1 cell noCPT – qHTS for Inhibitors of human tyrosyl-DNA phosphodiesterase 1 (TDP1): qHTS in cells in absence of CPT; DT40 Tdp1-/- hTDP1 cells, no CPT, ATP luminescence, 48 h; 420,000 compounds, 15% hits; Potency, µM (titrated, usually from 46.2 µM), most hits filed as inhibitors; note: nearly all actives have a fitted effect of over 55% in size
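No-CPT arm: Tdp1-/-;hTDP1 DT40 cells (400/well) plus compounds, incubated ≥48 hr at 37 °C. Readout CellTiter-Glo luminescence.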
IL-1B inflam inh – inflammasome signaling inhibition, IL-1 beta readout; THP-1 LPS/ATP IL-1B secretion, AlphaLISA, 16 h; stronger effect = lower value; activity change, % at 57.5 µM; 360,000 compounds, 4.7% hits; AID 743279; in the data active = activity change below about -50%; inconclusive = mostly about -30% to -49%
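Secreted IL-1B measured by AlphaLISA bead assay after 16 h compound exposure of THP-1 cells; compounds (final up to 57.5 uM) added 1 h before LPS (250 ng/mL) and ATP (1.25 mM) stimulation; lower signal means less secretion.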
TDP1 cell CPT – growth inhibition of DT40 Tdp1-/-;hTDP1 cells with camptothecin (screen for TDP1 inhibitors); AID 686979; Potency, µM (doses to about 46.2 µM), actives largely listed as inhibitors; chicken DT40 Tdp1-/-;hTDP1 cells + 20 nM CPT, ATP luminescence, 48 h; 420,000 compounds, 12% hits; note: nearly all actives have a fitted effect of over 55% in size
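Chicken DT40 Tdp1-/- cells complemented with human TDP1, 400 cells/well, exposed to compounds plus 20 nM camptothecin for at least 48 h at 37 C; viability read as ATP content by CellTiter-Glo luminescence.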
A number is an active result; – = inactive; ? = inconclusive; · = not tested or not shown. In the library only some 19% were active in any assay of this set; here they are far more common. Unless noted, calls come from the whole dose curve; as a rule, active = well fitted curve in the direction sought with a large enough effect; inconclusive = small, poorly fitted or top-dose-only effect, or another doubt; inactive = no such curve, though single readings can be large; an effect the other way counts as inactive or inconclusive.

SMILES	HT1080-NT tox	HT1080 IDH1KD tx	TDP1 cell noCPT	IL-1B inflam inh	TDP1 cell CPT
Cc1ccc(C)c(N=Nc2ccc(O)c3ncccc23)c1	?	?	2.1µM	–	2.1µM
Nc1[nH]c(C(=O)c2ccccc2)c(-c2ccc([N+](=O)[O-])cc2)c1C(=O)NCCc1c[nH]c2ccccc12	?	?	14.6µM	–	23.1µM
Cc1cc(Nc2nc3ccccc3c3nnc(C)n23)ccc1Br	·	·	18µM	·	?
Cc1ccc2nc(-c3cccc(NS(C)(=O)=O)c3)cc(-c3ccccc3)c2c1	–	–	?	-100.5	?
COc1ccccc1-c1nnc(NC(=O)C(C)SC2=NCCS2)s1 (centres undefined)	–	–	?	?	20.6µM
O=C(Cc1c(F)cccc1Cl)Nc1cccc(S(=O)(=O)NC2=NCCCCC2)c1	–	–	–	–	–
CCOc1ccc(S(=O)(=O)NCCC(=O)OCC(=O)c2ccc[nH]2)cc1	–	–	–	–	–
CCSc1ncc(Cl)c(C(=O)Nc2sc(C(C)=O)c(C)c2C(=O)OC)n1	·	·	–	·	–
Cc1ccc(-n2nc3c(SCCN4CCOCC4)nnc(C)c3c2C)cc1	–	–	?	–	?
CCCc1ccc(O)c(N=Cc2cc(Br)cc(OCC)c2O)c1	?	23µM	2.6µM	–	3.7µM
O=C(N/N=C/c1ccc2c(c1)OCO2)c1ccc(NC(=O)c2ccc(F)cc2)cc1	?	–	?	–	?
O=C(NCCN1CCN(c2ccccc2)CC1)c1cccc(Br)c1	?	?	14.1µM	–	?
CCN1CCN(c2cc(C)c3cc(NC(=O)c4cccnc4Cl)ccc3n2)CC1	–	–	–	–	–
CN(c1ccccc1)S(=O)(=O)c1cccc(NC(=O)CSc2n[nH]c(N)n2)c1	–	–	9.2µM	–	9.2µM
CCc1ccc(NC(=O)c2cc(S(=O)(=O)N3CCCCCC3)ccc2F)cc1	·	·	18µM	·	?
CCCn1c(=N)n(CC(=O)OCC)c2ccccc21	–	–	–	–	–
COc1cccc(C(C)(O)c2nc(-c3cncnc3)cs2)c1 (centres undefined)	–	–	?	–	?
CC1CCCCN1Cc1c(O)ccc2c(=O)c(-c3ccccc3)coc12 (centres undefined)	–	–	10µM	–	8.2µM
Fc1ccc(CN2CC[C@H]3C=CCc4cccc(c43)C2)cc1	–	–	?	–	?
CC(OC(=O)Cc1c[nH]c2ccccc12)C(=O)Nc1ccccc1[N+](=O)[O-] (centres undefined)	–	–	–	–	–
O=C(NCC(c1cccnc1)N1CCc2ccccc2C1)c1ccc(F)c(F)c1 (centres undefined)	·	·	7.3µM	·	8.2µM
COc1ccccc1CNC(=O)c1cnn2c(C)c(Cc3ccc(F)cc3)c(C)nc12	·	·	6.5µM	·	5.8µM
Cc1cc(C)n(-c2nnc(C)n2/N=C/c2ccccc2OCc2ccccc2Cl)n1	–	–	20.6µM	–	?
CC(=O)NC1=NC(=O)/C(=C/c2cn(C(C)=O)nc2-c2ccccc2)S1	–	–	?	–	?
Cc1cc2ccccn2c1C(=O)Nc1ccc(Cl)cc1	–	–	–	–	–
SMILES	HT1080-NT tox	HT1080 IDH1KD tx	TDP1 cell noCPT	IL-1B inflam inh	TDP1 cell CPT
O=C(CCCCCn1c(=O)[nH]c2ccccc2c1=O)N1CCN(Cc2ccc3c(c2)OCO3)CC1	–	–	?	–	13µM
CCC1CCc2sc(C(=O)NCC3CCCO3)cc2C1 (centres undefined)	–	–	18.4µM	–	?
COc1ccccc1NC(=O)Cn1nc(-c2ccc(Cl)cc2)c2ccccc2c1=O	–	–	–	–	–
C#CCN(C[C@@H]1[C@@H](OC(=O)NCCCCCC)[C@@H](OC(=O)NCCCCCC)Cn2c(=O)ccc(=O)n21)S(=O)(=O)c1ccc(C)cc1	4.6µM	4.1µM	3.3µM	-107	4.6µM
Cc1ccc(NC(=S)NC2CCN(Cc3ccccc3)CC2)cc1C	–	–	26µM	–	?
CC(C)(C)NC(=O)NC(=O)CN1CCN(S(=O)(=O)c2ccc3c(c2)CCCC3)CC1	–	–	?	–	?
COc1ccccc1CNC(=O)c1cc(-c2ccccc2)n[nH]1	·	·	?	·	–
CCCCC[C@H](O)/C=C/[C@H]1CCC(=O)[C@@H]1CCCCCCC(=O)N1CCCCC1CO (some centres undefined)	16.4µM	13µM	14.6µM	–	23.1µM
O=S(=O)(NCc1ccncc1)c1ccccc1	–	–	8.2µM	–	23µM
OC(c1ccc(Cl)c(F)c1)c1ncc(-c2ccccc2C(F)(F)F)[nH]1 (centres undefined)	–	–	?	–	?
Cc1cn(CC(=O)N2CCN(c3ccccn3)CC2)c(=O)[nH]c1=O	–	–	–	–	–
CCCn1c(SCC(=O)N2CCCC(C)C2)nnc1-c1ccccn1 (centres undefined)	–	–	–	–	–

Screening data: PubChem BioAssay, National Center for Advancing Translational Sciences (NCATS)
